{
  "source": "PubChem BioAssay",
  "data": [
    {"biological_target": "Alpha-bungarotoxin (Bungarus multicinctus) (UniProt P60615)", "sequence (P60615 whole entry, looked up)": "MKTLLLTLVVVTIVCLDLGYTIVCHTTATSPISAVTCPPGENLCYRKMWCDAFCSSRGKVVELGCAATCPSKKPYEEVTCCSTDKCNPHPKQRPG", "assay": "compounds binding labelled alpha-BTX control protein – biochemical, small-molecule microarray, Alexa647 label, 635/667 nm fluorescence, artefact control for SMM control protein annotation, profiling panel (AID 1117)", "conditions": "alpha-BTX-A647 binding fluorescence, higher = more signal", "values": [
      {"smiles": "CCCN1C(=O)[C@@]2(CCC(=O)OC(C)(C)C)N=C(c3ccc(OCCCO)cc3)O[C@H]2c2ccccc21", "composite z-score": 0.285},
      {"smiles": "O=C(O)[C@H]1C[C@H]2C(=O)NCC(=O)N2[C@H]1c1ccc(O)cc1", "composite z-score": 2.03},
      {"smiles": "CC(C)c1ccc(NN2C(C(O)c3ccc(N(C)C)cc3)C=CC3C(=O)N(c4ccccc4)C(=O)C32)cc1", "note": "(configuration not stated)", "composite z-score": 1.73},
      {"smiles": "CCC[C@@H]1C=C(C(=O)O)[C@H](c2ccc(C)cc2)N1S(=O)(=O)c1ccc(C)cc1", "composite z-score": 1.45},
      {"smiles": "CC(C)c1ccc(NN2C(C(O)c3c(F)cccc3Cl)C=CC3C(=O)N(c4ccccc4)C(=O)C32)cc1", "note": "(configuration not stated)", "composite z-score": 1.81},
      {"smiles": "CC(C)=CCCC(C)=CC(O)C1C=CC2C(=O)N(c3ccccc3)C(=O)C2N1Nc1ccccc1", "note": "(configuration not stated)", "composite z-score": 2.95},
      {"smiles": "COCC1=C2[C@@H](CCc3ccccc3)OB(O)C[C@@H]2[C@@H]2C(=O)N(Cc3ccccc3)C(=O)[C@@H]2C1", "composite z-score": 1.19},
      {"smiles": "COC(=O)[C@@]1(Cc2ccc(OC)cc2)[C@H]2c3cc(C(=O)N4CCCC4)n(CCc4c[nH]c5cc(F)ccc45)c3C[C@H]2CN1C(=O)c1ccccc1", "composite z-score": 1.42},
      {"smiles": "CC(C)N1CC=CC23O[C@@H]4C=CCOC(=O)[C@@H]4[C@H]2C(=O)N(CCO)[C@@H]3C1=O", "note": "(some centres not stated)", "composite z-score": -1.15},
      {"smiles": "COC(=O)C(CC#Cc1ccc2c(c1)[C@]1(C(=O)N2)[C@H](c2ccc(OCCO)cc2)N2[C@H](c3ccccc3)[C@H](c3ccccc3)OC(=O)[C@H]2[C@@H]1C(=O)NC[C@H](O)c1ccccc1)C(=O)OC", "composite z-score": 2.1},
      {"smiles": "CC(C)NC(=O)[C@@]1(Cc2ccccc2I)c2ccccc2C(=O)N(Cc2ccccc2)[C@H]1c1ccc(CO)cc1", "composite z-score": 1.4},
      {"smiles": "CCOC(=O)C[C@H]1[C@H](OC(=O)Cc2ccc3c(c2)OCO3)[C@@H](NC(=O)c2ccc(-c3ccccc3)cc2)c2cc(OCCCO)ccc2N1C(=O)c1ccccc1", "composite z-score": 0.815},
      {"smiles": "CC(c1ccccc1)C(O)C1C=CC2C(=O)NC(=O)C2N1Nc1ccccn1", "note": "(configuration not stated)", "composite z-score": 0.672},
      {"smiles": "COc1ccc(C#Cc2ccc3c(c2)[C@]2(C(=O)N3)[C@H](c3ccc(O)cc3)N3[C@H](c4ccccc4)[C@H](c4ccccc4)OC(=O)[C@H]3[C@@H]2C(=O)NC[C@H](O)c2ccccc2)cc1", "composite z-score": 1.26},
      {"smiles": "O=C1O[C@H](c2ccccc2)[C@H](c2ccccc2)N2[C@H]1[C@@H](C(=O)O)[C@]1(C(=O)Nc3ccc(C#CC4(O)CCCCCC4)cc31)[C@H]2c1ccc(OCCO)cc1", "composite z-score": 2.21},
      {"smiles": "NCCCCCCNC(=O)[C@H]1C[C@H]2C(=O)NCC(=O)N2[C@H]1c1cccc(OCCO)c1", "composite z-score": 1.37},
      {"smiles": "C=CCOC(=O)[C@H]1[C@@H]2C(=O)O[C@@H](c3ccccc3)[C@@H](c3ccccc3)N2[C@@H](c2ccc(OCCOC(=O)[C@@H]3C[C@@H]4C(=O)NCC(=O)N4[C@@H]3c3ccc(O)cc3)cc2)[C@]12C(=O)Nc1ccccc12", "composite z-score": -0.195},
      {"smiles": "[N-]=[N+]=Nc1ccccc1C[C@]1(C(=O)NCCN2CCOCC2)N=C(c2ccc(OCCCO)cc2)O[C@H]1c1ccccc1", "composite z-score": 0.968},
      {"smiles": "CC(C)N1C(=O)C[C@@](C(=O)NCc2ccccc2)(c2ccc([N+](=O)[O-])cc2)[C@H]1c1ccc(CO)cc1", "composite z-score": -0.148},
      {"smiles": "O=C1OCCC/C=C\\[C@H]2OC34C=CCN(Cn5nnc6ccccc65)C(=O)[C@H]3N(CCCCCO)C(=O)[C@@H]4C12", "note": "(some centres not stated)", "composite z-score": -0.697},
      {"smiles": "NCCCCCNC(=O)[C@H]1C[C@H]2C(=O)NCC(=O)N2[C@H]1c1cccc(OCCO)c1", "composite z-score": 1.51},
      {"smiles": "CN1C=C(C(=O)OCCS(C)(=O)=O)C(C(=O)OCCS(C)(=O)=O)=CC(CCCO)=CC1C1CC1", "note": "(configuration not stated)", "composite z-score": 0.198},
      {"smiles": "COCCOC(=O)N1C(=O)[C@@]2(c3cc(C#CC4=CCCCC4)ccc31)[C@H](C(=O)NC[C@H](O)c1ccccc1)[C@H]1C(=O)O[C@H](c3ccccc3)[C@H](c3ccccc3)N1[C@@H]2c1ccc(O)cc1", "composite z-score": 1.13},
      {"smiles": "CCCCCCCCCCC(O)C1C=CC2C(=O)N(Cc3ccccc3)C(=O)C2N1n1cnnc1", "note": "(configuration not stated)", "composite z-score": 1.02},
      {"smiles": "Cc1ccccc1C(O)C1C=CC2C(=O)N(C)C(=O)C2N1N1CCCCC1", "note": "(configuration not stated)", "composite z-score": 1.04},
      {"smiles": "CC(=O)NCCCC[C@@H]1NC(=O)[C@@H]2C[C@H](C(=O)NCCCCCCNC(=O)CS)[C@H](c3ccc(O)cc3)N2C1=O", "composite z-score": 1.36},
      {"smiles": "C=CCOC(=O)[C@H]1[C@@H]2C(=O)O[C@@H](c3ccccc3)[C@@H](c3ccccc3)N2[C@@H](c2ccc(OCCOC(=O)[C@@H]3C[C@@H]4C(=O)N5CCC[C@H]5C(=O)N4[C@@H]3c3ccc(O)cc3)cc2)[C@]12C(=O)Nc1ccccc12", "composite z-score": 1.18}
    ]}
  ]
}
